Rows were chosen to be rich in hits. Some 2.5% of all compounds tested hit in one or more screens of this group.
MEKK2wt PB1 HTS – raises or lowers MEK5 binding to wildtype human MEKK2 PB1 domain | binding response (% of control), % at 10 µM | hit rate 1.1% among 290,000 | AID 1531 | bead flow cytometry, Alexa488-MEK5 binding to MEKK2 WT; actives lie on both sides | Q9Y2U5; in the data active = binding response below about 67% or above about 130%; inconclusive = no clear call, values can overlap the other calls; inactive = in between
Rce1 inhib – blocks yeast Ras-converting enzyme; Q03530; yeast membranes, quenched prenylated peptide cleavage fluorescence; calls only; hit rate 0.27% among 290,000; AID 2563;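 active = fall in fluorescence gain of 50% or more versus controls, with final raw signal at or below 3038400; inconclusive = same 50% fall but final raw signal above 3038400; inactive = fall in fluorescence gain under 50%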
MEKK3 PB1 HTS – raises or lowers MEK5 binding to the human MEKK3 PB1 domain; Q99759; bead-based flow cytometry, Alexa488-MEK5 binding to MEKK3; actives lie on both sides; 0 = blocked by unlabeled MEK5, 100 = vehicle; binding response (% of control), % at 10 µM; hit rate 1.4% among 290,000;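 active = binding response more than 3 SD above or below the average of its plate-row segment, actives on both sides; inconclusive = wells at one plate position flagged as instrument error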;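 also: Alexa488 bead fluorescence after subtracting the streptavidin-only scavenger bead signal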
Target sequence (Q99759 whole entry, looked up, the tested form may be a part): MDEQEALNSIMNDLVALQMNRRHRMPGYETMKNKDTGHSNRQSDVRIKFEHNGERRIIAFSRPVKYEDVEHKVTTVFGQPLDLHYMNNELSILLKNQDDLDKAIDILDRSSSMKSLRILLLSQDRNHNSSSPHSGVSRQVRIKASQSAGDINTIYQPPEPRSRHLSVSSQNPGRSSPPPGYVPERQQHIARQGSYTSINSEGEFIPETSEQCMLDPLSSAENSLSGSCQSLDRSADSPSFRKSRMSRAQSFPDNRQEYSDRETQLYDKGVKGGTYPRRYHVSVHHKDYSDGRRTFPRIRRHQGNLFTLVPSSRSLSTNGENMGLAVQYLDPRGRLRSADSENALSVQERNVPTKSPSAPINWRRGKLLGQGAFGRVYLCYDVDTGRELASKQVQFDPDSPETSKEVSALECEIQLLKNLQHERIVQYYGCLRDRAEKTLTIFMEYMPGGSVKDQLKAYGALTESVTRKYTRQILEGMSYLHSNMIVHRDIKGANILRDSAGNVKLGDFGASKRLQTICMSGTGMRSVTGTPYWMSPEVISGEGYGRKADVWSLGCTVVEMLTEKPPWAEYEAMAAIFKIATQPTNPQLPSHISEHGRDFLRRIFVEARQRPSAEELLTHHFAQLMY
MEKK2 mut-MEK5 – signal of MEK5 binding to mutant human MEKK2 PB1 domain. bead flow cytometry, Alexa488-MEK5 binding to MEKK2 mutant. hit rate 0.35% among 290,000. AID 1530. percent response, % at 10 µM; in the data active = percent response above about 24%, passing the limit was not always enough
UBC13 inh – inhibitors of human UBC13 polyubiquitin chain formation. P61088. TR-FRET. inhibition, % at 20 µM. hit rate 0.47% among 330,000; in the data active = inhibition above about 45%, passing the limit was not always enough; inconclusive = no clear call, values can overlap the other calls
Each line names hits and unclear results; the compound was inactive in the other large screens; [ ] = remark or other dose.

COc1cccc(C2CC(c3cccs3)=NN2S(C)(=O)=O)c1 (configuration not stated)	MEKK2wt PB1 HTS 3.0
COC(=O)NCC(c1ccco1)N1CCN(c2ccc(OC)cc2)CC1 (configuration not stated)	none
CC(=O)NNC(=O)c1sc(=S)n(C)c1C	MEKK2wt PB1 HTS -5.0
COc1nccc(-c2ccc(F)cc2)c1C#N	none
CC(=O)N1CCCC1(C(=O)O)c1ccccc1 (configuration not stated)	MEKK2wt PB1 HTS -3.0
COc1cc(/C=N/NC(N)=O)ccc1OC(=O)c1cccs1	none (no result: Rce1 inhib)
Cc1cc2cc(CCNS(=O)(=O)c3ccc(F)cc3)c(=O)[nH]c2cc1C	none
O=C(NC1CC1)c1ccc2c(c1)N(Cc1ccccc1)CCS2	Rce1 inhib active
O=C(NCc1cccnc1)C1CCC(CNS(=O)(=O)c2cccc3nsnc23)CC1 (configuration not stated)	none
Cc1ccc2nc(CCl)[n+]([O-])c(-c3ccccc3)c2c1	none (no result: Rce1 inhib)
O=C(C[C@H]1C/C=C\C[C@@H](Cc2ccc(F)cc2)C(=O)OC[C@H]2CCCN2C1=O)NCCO	none (no result: MEKK2wt PB1 HTS, Rce1 inhib, MEKK3 PB1 HTS, MEKK2 mut-MEK5)
CC1CCN(C(=O)C2CCN(S(=O)(=O)c3ccc(-n4cnnn4)cc3)CC2)CC1	Rce1 inhib active
N#C/C(=C\c1sc(N2CCOCC2)nc1-c1ccccc1)C(=O)Nc1cccc2ccccc12	MEKK3 PB1 HTS 135.0 (no result: Rce1 inhib, UBC13 inh)
COc1ccc(CNC(=O)COC(=O)c2cccs2)cc1	none (no result: Rce1 inhib)
NC(=O)[C@@H]1CCCCNc2c(F)cc([N+](=O)[O-])cc2C(=O)N[C@@H](CCCN=C(N)N)C(=O)NCC(=O)N1	none
O=C(O)c1ccc(N/N=C/c2cn(Cc3ccccc3F)c3ccccc23)cc1	Rce1 inhib active
O=C(O)c1ccccc1NCCO	Rce1 inhib active
Cc1ccc(S(=O)(=O)N(Cc2cccc(F)c2)C(=O)N2CCN(C)CC2)cc1	none (no result: MEKK2wt PB1 HTS, MEKK3 PB1 HTS, MEKK2 mut-MEK5)
CSc1nc(O)c(C(c2cccc([N+](=O)[O-])c2)c2c(O)nc(SC)[nH]c2=O)c(=O)[nH]1	none
CCS(=O)(=O)N1N=C(c2cccc(NS(C)(=O)=O)c2)CC1c1cccs1 (configuration not stated)	MEKK3 PB1 HTS 13.0[inhibitor], MEKK2 mut-MEK5 24.0 (no result: MEKK2wt PB1 HTS)
O=C(NCc1cc([N+](=O)[O-])ccc1O)c1cc(-c2ccncc2)nc2ccccc12	none
CN(CC(=O)NCc1ccc(F)cc1)S(=O)(=O)c1cccc2nsnc12	none
Cc1cccc(C)c1NC(=O)C1c2cccc[n+]2CC(=O)N1Cc1ccc2c(c1)OCO2 (configuration not stated)	MEKK2wt PB1 HTS 50.0 (no result: Rce1 inhib)
CCCC[C@@H]1CNC(=S)N1CCc1cccc2ccccc12	Rce1 inhib active
C[C@H]1CN([C@@H](C)CO)C(=O)c2cccc(NS(=O)(=O)c3ccc(Cl)cc3)c2O[C@@H]1CN(C)CC1CCCCC1	none (no result: MEKK2wt PB1 HTS, Rce1 inhib, MEKK3 PB1 HTS, MEKK2 mut-MEK5)
Clc1nc(N2CCOCC2)ncc1Br	MEKK2wt PB1 HTS -4.0
CCCCC(C(=O)O)C(C)CC(=O)Nc1nccs1 (configuration not stated)	none
COC(=O)c1ccccc1NC(=O)NCc1cccnc1	Rce1 inhib active
Nc1c2c(nn1-c1ccccc1)CCC2	none
COc1ccc(-c2cc3ccc(OCc4nn[nH]n4)cc3oc2=O)cc1OC	Rce1 inhib active
CCOC(=O)C(=CNc1ccc(C#N)cc1)C(=O)OCC	none
Cc1c(C2C(C#N)=C(N)N(c3cccc([N+](=O)[O-])c3)C3=C2C(=O)CCC3)cnn1C (configuration not stated)	none
CC1CCCC(C)N1C(=O)c1ccc2c(c1)S(=O)(=O)c1ccccc1C2=O (configuration not stated)	MEKK2wt PB1 HTS -12.0[inhibitor], MEKK3 PB1 HTS 0.0[inhibitor]
COc1cccc(-c2nc(C#N)c(N3CCN(C(=O)c4ccco4)CC3)o2)c1	Rce1 inhib active
N#C/C(=C/c1cn(-c2ccccc2)nc1-c1cccc(OCc2ccc(F)cc2)c1)C(=O)NCCCn1ccnc1	MEKK3 PB1 HTS 172.0
COc1ccc(-n2c(SCc3ccc([N+](=O)[O-])cc3)nnc2-c2ccc(C)cc2)cc1	Rce1 inhib active
O=C1CSC(=S)N1	none
CC(C)Cn1c(N)c(/C=N/NC(=O)c2ccc(Cl)cc2)c(=O)n(C)c1=O	none
CC(=O)Nc1ccc(OCC(O)CN2CCN(S(=O)(=O)c3ccc(NC(C)=O)cc3)CC2)cc1 (configuration not stated)	none
CCn1c(C)nc2c(=O)oc3ccccc3c21	Rce1 inhib active
COc1ccc(CCNC(=O)CSc2nnc3ccccn23)cc1	none
O=C(Nc1ccc(N2CCOCC2)c(C(=O)O)c1)c1ccco1	none (no result: Rce1 inhib, UBC13 inh)
O=C(CN1C(=O)NC2(CCCCCC2)C1=O)N1CCN(c2ccccc2)CC1	none (no result: MEKK2wt PB1 HTS, Rce1 inhib, MEKK3 PB1 HTS, MEKK2 mut-MEK5)
COc1ccc(S(=O)(=O)N2N=C(c3cccc(NS(C)(=O)=O)c3)CC2c2ccco2)cc1 (configuration not stated)	MEKK2wt PB1 HTS 14.0
Cc1ccc(/C=N/NC(=O)Cn2nnc(N)n2)o1	none
CC1N(C)c2cc(NC(=O)c3ccco3)ccc2C1(C)C (configuration not stated)	MEKK2wt PB1 HTS -7.0
Cc1ccccc1N(CC(=O)NCC1CCCO1)C(=O)CNS(=O)(=O)c1ccc(F)cc1 (configuration not stated)	none
CCS(=O)(=O)Nc1cccc(C2=NN(S(C)(=O)=O)C(c3cccs3)C2)c1 (configuration not stated)	MEKK3 PB1 HTS 12.0[inhibitor] (no result: MEKK2wt PB1 HTS, MEKK2 mut-MEK5)
OCCN1CCN(C(c2cccs2)c2ccc3cccnc3c2O)CC1 (configuration not stated)	MEKK2wt PB1 HTS 68.0[inhibitor] (no result: Rce1 inhib, UBC13 inh)
O=C(/C=C/c1cccc([N+](=O)[O-])c1)Nc1ccccc1N1CCOCC1	none
COc1ccc2nc(C)cc(NCc3ccc(F)cc3)c2c1	MEKK3 PB1 HTS 54.0[inhibitor] (no result: MEKK2wt PB1 HTS, MEKK2 mut-MEK5)
Cc1nnc(N2CCOCC2)c2nn(-c3cccc(Cl)c3)c(C)c12	MEKK2 mut-MEK5 85.0
COC(=O)N/N=C/c1cn(Cc2ccccc2Cl)c2ccccc12	Rce1 inhib active
CCOc1c2ccc(C(=O)NCc3ccco3)cc2nn1CCOC	Rce1 inhib active
CCNc1ccc(S(=O)(=O)N(C)C)cc1NCC(=O)Nc1ccccc1Cl	none
O=C(CSc1nc(C2CCCCC2)n(-c2ccccc2)n1)NCC(F)(F)F	MEKK3 PB1 HTS 145.0
CC(=O)Nc1ccc(N2C(=O)c3ccc(C(=O)Nc4nnc(SCc5ccc(F)cc5)s4)cc3C2=O)cc1	none
Cc1cccc(C)c1C(=NCCCN(C)C)c1ccccc1	none
Cc1ccc(S(=O)(=O)N(CCCO)Cc2cc3c(C)ccc(C)c3[nH]c2=O)cc1	MEKK2wt PB1 HTS -2.0

Screening results (PubChem BioAssay)
